Test [1] in a line: rapamycin-like changes in RPL19A-GFP expression – cell-based, S. cerevisiae, multiplex flow cytometry, primary screen (AID 1862; in the data active = percent of DMSO control GFP below about 86%;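 also: lower values mimic rapamycin by blocking the RPL19A rise seen in DMSO cells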). The note with it: S. cerevisiae RPL19A-GFP strain, flow cytometry fluorescence, 3 h; at 10 µM; stronger effect = lower value.
Test [2] is described as follows: TOR pathway GLN3 branch reporter MEP2-GFP changes – S. cerevisiae, multiplex flow cytometry, primary screen (AID 1867;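 active = GFP response, as percent of the DMSO control, above the screen-wide mean plus 3 SD, about 139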;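 also: median GFP channel fluorescence of barcode-gated MEP2-GFP cells measured by flow cytometry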). The note with it: S. cerevisiae MEP2-GFP strain, 3 h, at 10 µM, stronger effect = higher value, 100% means same as DMSO wells.
Test [3] in a line: TOR pathway RTG branch CIT2 reporter changes – S. cerevisiae, GFP fusion, multiplex flow cytometry, primary screen (AID 1870).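 Also: barcoded CIT2-GFP strain pooled with four other GFP strains with rapamycin as positive control; median GFP fluorescence per well over plate mean of DMSO wells so 100% = DMSO.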 The note with it: S. cerevisiae CIT2-GFP expression, 3 h, at 10 µM, stronger effect = higher value.
Test [4] can be described thus: TOR pathway LAP4-GFP level changes – S. cerevisiae, multiplex flow cytometry, primary screen (AID 1873;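 active = GFP signal, as percent of the solvent control, above the screen mean plus 3 SD, about 149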). The note with it: S. cerevisiae LAP4-GFP expression, 3 h, at 10 µM, stronger effect = higher value.
Test [5] is described as follows: yeast AGP1-GFP level changes, GLN3 branch – cell-based, multiplex flow cytometry, S. cerevisiae, primary screen (AID 1887;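 active = GFP signal above the screen-wide mean plus 3 SD, that is over about 124.5% of the solvent control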;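 also: AGP1-GFP fusion strain of S. cerevisiae within a five-strain barcoded multiplex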). The note with it: 3 h, at 10 µM, stronger effect = higher value.
Test [6] can be described thus: reduced mouse 2C T cell binding to pMHC/ICAM-1 vesicles – MLPCN validation set, flow cytometry, LFA-1/ICAM-1 modulator project, pilot screen (AID 2523;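 active = response below a set limit, under 55% cells CD8-positive and vesicle-bound, and CD8 cells' 90th-percentile brightness under 279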;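 as to vesicle binding response: mean PE anti-B7-1 fluorescence of CD8+ cells relative to row control; 100% = QL9-loaded vesicles with DMSO vehicle in the same plate row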). The note with it: 2C mouse CD8+ T cells, at 7 µM, stronger effect = lower value; double positive events: measured here: CD8+/vesicle+ event percentage.
For test [7], the target named is Integrin beta-1 (Homo sapiens) + Integrin alpha-4 (Homo sapiens) (UniProt P13612+P05556). Nature of the test: alpha4beta1 integrin LIBS antibody binding reduction – U937 cells, HUTS-21 mAb, flow cytometry, validation set, VLA-4 allosteric modulator project, pilot screen (AID 2674;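 active = inhibition above 50%, about 3 SD of the validation set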;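 also: antibody binding induced by the VLA-4 ligand LDV present at three times its Kd; 0% = LDV ligand with antibody and no compound and 100% = antibody without LDV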). The note with it: HUTS-21 LIBS mAb binding, at 6.7 µM, stronger effect = higher value, binding induced by LDV ligand.

Test [8] can be described thus: calorie-restriction mimetic ROS inhibitors, yeast – validation compound set, pilot screen (AID 2706;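 active = superoxide response below 65% of plate, a cut near 3 SD across the whole screen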;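 also: yeast exposed to compound for one week at 30 degrees C before staining; 100% = mean of all compound wells on the same plate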). The note with it: S. cerevisiae aging, superoxide DHE fluorescence; at 10 µM; stronger effect = lower value.
Test [9] deals with Beta-adrenergic receptor kinase 1 (Homo sapiens) (UniProt P25098). Nature of the test: GRK2 binders displacing RNA aptamer, biochemical, validation, human GRK2, bead flow cytometry (AID 488806;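 active = aptamer binding inhibition above 30%, about 3 SD of noise from non-fluorescent compounds; inactive = inhibition at or below 30%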). The note with it: bead-bound GRK2, FAM-aptamer displacement, at 10 µM, stronger effect = higher value.
The target in test [10] is Beta-2 adrenergic receptor (Homo sapiens) (UniProt P07550). Put plainly: agonist-induced loss of surface beta2AR – cell-based, FAP fluorogen, flow cytometry, validation set, pilot screen (AID 504459;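 active = percent response above 42, roughly 3 SD of non-fluorescent test compounds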;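 also: agonist-driven loss of surface beta2AR via internalization measured by FAP dye flow cytometry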). The note with it: Am2.2-beta2AR cells, at 10 µM, stronger effect = higher value.
Test [11] has as its target AP-2 complex subunit beta (Homo sapiens) (UniProt P63010). Put plainly: beta-arrestin/AP2 interaction blockers – biochemical, validation set, GST-AP2 beads, flow cytometry, pilot screen (AID 504541;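 active = inhibition above 54%, about 3 SD of non-fluorescent compounds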;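 also: AP2 carries R879A mutation and is captured from E. coli lysate; bead-bound FITC arrestin peptide fluorescence measuring arrestin peptide binding to AP2; 0% = DMSO wells and 100% = excess unlabeled arrestin peptide control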). The note with it: FITC arrestin peptide, at 10 µM, stronger effect = higher value, AP2 beta2 appendage fragment, R879A mutant.
Test [12] in a line: cytosolic pH regulators acting via V-ATPase – S. cerevisiae, pHLuorin, HTS validation (AID 504600; in the data active = response above about 15%;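 also: plate controls were DMSO for no effect and reference compound for full effect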). The note with it: V-ATPase proton transport, at 10 µM, stronger effect = higher value.
Test [13] relates to anti-desmoglein-3 scFv antibody binding to human DSG3. Put plainly: blockers of pathogenic pemphigus antibody–desmoglein-3 binding – biochemical, validation compound set, bead-based, flow cytometry, pilot screen (AID 588368;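 active = binding below the plate cutoff, the plate median minus 3 SD, with a reading above zero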;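 also: signal is the median channel fluorescence of bead-bound GFP antibody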). The note with it: Protein G beads, DSG3-Fc, scFv-GFP binding, at 10 µM, stronger effect = lower value.
Test [14] in a line: Nile Red efflux blockade in pump-expressing yeast – validation compound set, multiplex, phenotypic, pilot screen (AID 588506;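 active = efflux inhibition above 0.42, the validation set average plus 4 SD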;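 also: Nile Red retained in cells so higher fluorescence means more efflux inhibition; 0 = negative control wells and 1 = enniatin B 25 µM full block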). The note with it: S. cerevisiae pump-expressing triplex, Nile Red efflux flow cytometry; at 10 µM; stronger effect = higher value; the pumps come from Candida albicans.
The target in test [15] is ATP-binding cassette sub-family B member 6 (Homo sapiens) (UniProt Q9NP58). Put plainly: blockers of ABCB6-driven porphyrin uptake – K562-ABCB6 cells, flow cytometry, validation set, pilot screen (AID 588550;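 active = inhibition above the screen-wide mean plus 3 SD, about 51%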;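 also: 0% = DMSO wells and 100% = benzethonium chloride 70 µM positive control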). The note with it: K562-ABCB6 porphyrin accumulation, 1 h, at 10 µM, stronger effect = higher value.
Test [16] can be described thus: AML differentiation inducers, ER-HoxA9 marrow cells – cell-based, GFP/MAC1 double positive, flow cytometry, validation set, primary screen (AID 588685;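 active = differentiation response of at least 50%, scaled between solvent and reference control, from cells with both markers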;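 also: compound exposure lasts four days before antibody staining and flow analysis; 0% = DMSO wells and 100% = 5 µM fulvestrant positive control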). The note with it: stronger effect = higher value, normalized: vehicle 0, fulvestrant 100.

SMILES strings stand for the structures. Records with an inconclusive call do not appear. Activity calls are given as the source filed them.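 The calls were made as follows, unless noted: active = percent response above a set limit, the screen-wide mean plus 3 SD (cut at about 130% in these data); inactive = the rest.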

Chain of Integrin beta-1 (Homo sapiens) + Integrin alpha-4 (Homo sapiens) (P05556 whole entry, looked up): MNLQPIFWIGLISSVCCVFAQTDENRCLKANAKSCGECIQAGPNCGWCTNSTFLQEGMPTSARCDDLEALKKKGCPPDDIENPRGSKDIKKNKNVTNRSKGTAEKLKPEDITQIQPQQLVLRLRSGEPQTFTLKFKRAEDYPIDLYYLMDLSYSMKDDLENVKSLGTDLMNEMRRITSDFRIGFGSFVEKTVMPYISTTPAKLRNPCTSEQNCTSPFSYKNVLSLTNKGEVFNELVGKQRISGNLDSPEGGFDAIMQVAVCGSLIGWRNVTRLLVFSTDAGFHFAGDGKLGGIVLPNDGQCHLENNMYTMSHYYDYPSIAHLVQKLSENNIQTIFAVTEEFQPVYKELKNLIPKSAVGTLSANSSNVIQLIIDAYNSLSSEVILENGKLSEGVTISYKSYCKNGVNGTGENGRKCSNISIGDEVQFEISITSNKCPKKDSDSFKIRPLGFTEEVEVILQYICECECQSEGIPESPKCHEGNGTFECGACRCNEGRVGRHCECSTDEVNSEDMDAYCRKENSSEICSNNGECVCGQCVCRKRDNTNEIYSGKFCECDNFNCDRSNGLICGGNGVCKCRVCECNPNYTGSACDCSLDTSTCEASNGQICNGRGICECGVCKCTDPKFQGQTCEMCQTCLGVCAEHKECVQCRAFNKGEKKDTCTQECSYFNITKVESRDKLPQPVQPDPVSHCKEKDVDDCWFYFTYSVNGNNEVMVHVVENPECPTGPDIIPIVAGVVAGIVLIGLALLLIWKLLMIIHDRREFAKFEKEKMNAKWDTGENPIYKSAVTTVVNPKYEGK
Chain of Integrin beta-1 (Homo sapiens) + Integrin alpha-4 (Homo sapiens) (P13612 whole entry, looked up): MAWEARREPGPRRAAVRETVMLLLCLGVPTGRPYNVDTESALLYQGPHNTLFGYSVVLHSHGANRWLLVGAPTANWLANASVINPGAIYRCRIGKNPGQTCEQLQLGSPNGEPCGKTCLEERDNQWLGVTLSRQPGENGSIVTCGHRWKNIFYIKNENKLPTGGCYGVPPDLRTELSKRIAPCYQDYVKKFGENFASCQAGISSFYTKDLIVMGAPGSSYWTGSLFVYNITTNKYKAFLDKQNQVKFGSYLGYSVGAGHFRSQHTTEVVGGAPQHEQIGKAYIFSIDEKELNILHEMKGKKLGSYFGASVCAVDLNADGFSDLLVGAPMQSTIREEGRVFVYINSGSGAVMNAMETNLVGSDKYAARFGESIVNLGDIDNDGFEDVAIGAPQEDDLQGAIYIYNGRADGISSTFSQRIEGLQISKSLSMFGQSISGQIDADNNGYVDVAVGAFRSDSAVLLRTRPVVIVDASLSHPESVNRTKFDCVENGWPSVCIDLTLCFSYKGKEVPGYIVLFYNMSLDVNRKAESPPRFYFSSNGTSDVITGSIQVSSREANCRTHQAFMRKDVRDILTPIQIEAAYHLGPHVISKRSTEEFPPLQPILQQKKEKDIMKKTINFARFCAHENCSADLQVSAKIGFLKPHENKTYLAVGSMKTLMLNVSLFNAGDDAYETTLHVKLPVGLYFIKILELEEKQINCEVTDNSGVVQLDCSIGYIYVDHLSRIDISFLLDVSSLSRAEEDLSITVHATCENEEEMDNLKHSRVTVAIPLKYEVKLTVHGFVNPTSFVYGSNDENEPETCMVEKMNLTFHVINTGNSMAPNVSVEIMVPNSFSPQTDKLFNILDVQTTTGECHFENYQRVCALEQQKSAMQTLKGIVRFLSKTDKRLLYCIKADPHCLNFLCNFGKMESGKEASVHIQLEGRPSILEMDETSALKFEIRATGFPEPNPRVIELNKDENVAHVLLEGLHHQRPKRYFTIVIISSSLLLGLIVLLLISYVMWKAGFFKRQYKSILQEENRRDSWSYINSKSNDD
Chain of Beta-2 adrenergic receptor (Homo sapiens) (P07550 whole entry, looked up): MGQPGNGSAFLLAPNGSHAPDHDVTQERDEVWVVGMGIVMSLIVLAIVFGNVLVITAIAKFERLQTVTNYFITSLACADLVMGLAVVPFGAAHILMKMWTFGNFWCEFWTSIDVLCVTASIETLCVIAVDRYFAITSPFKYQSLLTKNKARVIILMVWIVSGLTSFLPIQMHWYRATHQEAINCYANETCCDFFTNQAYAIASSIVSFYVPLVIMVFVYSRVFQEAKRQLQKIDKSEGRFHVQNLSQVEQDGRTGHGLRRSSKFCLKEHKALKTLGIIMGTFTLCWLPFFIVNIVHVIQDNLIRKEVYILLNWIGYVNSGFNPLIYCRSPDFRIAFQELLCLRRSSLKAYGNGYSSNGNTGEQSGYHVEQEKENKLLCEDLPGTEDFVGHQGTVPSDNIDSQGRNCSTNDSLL
Chain of AP-2 complex subunit beta (Homo sapiens) (P63010 whole entry, looked up, the tested form may be a part, one chain of several): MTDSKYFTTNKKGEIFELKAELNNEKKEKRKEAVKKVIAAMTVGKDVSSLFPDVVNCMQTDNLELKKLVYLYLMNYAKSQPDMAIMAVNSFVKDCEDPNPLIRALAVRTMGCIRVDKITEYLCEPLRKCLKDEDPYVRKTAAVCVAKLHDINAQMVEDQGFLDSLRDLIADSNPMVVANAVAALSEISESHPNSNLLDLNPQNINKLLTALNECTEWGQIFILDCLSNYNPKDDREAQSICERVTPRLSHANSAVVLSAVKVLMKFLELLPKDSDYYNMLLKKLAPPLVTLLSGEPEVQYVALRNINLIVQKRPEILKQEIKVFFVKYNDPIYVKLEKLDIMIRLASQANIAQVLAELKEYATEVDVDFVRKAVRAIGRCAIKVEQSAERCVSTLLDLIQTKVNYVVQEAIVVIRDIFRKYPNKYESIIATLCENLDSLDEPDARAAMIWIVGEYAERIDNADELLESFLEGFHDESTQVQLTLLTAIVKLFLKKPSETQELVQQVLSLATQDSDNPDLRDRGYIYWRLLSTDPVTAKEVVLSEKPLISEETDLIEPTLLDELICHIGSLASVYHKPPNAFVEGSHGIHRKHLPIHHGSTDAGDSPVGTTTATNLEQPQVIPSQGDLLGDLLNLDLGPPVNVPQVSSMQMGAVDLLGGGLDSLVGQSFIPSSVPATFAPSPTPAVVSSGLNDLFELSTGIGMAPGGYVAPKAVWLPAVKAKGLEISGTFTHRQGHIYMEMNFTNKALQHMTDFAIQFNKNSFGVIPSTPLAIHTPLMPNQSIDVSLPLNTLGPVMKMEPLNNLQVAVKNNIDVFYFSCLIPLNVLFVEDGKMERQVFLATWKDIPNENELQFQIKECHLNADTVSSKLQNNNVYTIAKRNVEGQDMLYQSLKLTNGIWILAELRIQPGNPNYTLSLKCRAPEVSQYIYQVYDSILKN
Chain of Beta-adrenergic receptor kinase 1 (Homo sapiens) (P25098 whole entry, looked up): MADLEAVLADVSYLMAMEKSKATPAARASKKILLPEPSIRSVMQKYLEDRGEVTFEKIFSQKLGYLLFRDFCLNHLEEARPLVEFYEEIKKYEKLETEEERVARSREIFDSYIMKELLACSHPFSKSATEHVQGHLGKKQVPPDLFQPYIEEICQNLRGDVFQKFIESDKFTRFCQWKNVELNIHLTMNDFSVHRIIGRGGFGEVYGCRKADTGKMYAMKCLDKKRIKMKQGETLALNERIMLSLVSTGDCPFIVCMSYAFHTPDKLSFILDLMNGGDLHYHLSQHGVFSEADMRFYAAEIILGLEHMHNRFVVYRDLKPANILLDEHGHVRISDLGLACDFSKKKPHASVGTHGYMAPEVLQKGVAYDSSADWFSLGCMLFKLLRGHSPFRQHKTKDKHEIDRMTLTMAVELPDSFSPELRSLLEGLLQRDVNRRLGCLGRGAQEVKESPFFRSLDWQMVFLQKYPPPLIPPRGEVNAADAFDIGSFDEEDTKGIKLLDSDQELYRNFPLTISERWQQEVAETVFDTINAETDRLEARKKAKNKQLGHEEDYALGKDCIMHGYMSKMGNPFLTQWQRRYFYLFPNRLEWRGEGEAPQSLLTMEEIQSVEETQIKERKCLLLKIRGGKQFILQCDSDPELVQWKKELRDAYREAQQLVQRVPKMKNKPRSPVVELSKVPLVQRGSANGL
Chain of ATP-binding cassette sub-family B member 6 (Homo sapiens) (Q9NP58 whole entry, looked up): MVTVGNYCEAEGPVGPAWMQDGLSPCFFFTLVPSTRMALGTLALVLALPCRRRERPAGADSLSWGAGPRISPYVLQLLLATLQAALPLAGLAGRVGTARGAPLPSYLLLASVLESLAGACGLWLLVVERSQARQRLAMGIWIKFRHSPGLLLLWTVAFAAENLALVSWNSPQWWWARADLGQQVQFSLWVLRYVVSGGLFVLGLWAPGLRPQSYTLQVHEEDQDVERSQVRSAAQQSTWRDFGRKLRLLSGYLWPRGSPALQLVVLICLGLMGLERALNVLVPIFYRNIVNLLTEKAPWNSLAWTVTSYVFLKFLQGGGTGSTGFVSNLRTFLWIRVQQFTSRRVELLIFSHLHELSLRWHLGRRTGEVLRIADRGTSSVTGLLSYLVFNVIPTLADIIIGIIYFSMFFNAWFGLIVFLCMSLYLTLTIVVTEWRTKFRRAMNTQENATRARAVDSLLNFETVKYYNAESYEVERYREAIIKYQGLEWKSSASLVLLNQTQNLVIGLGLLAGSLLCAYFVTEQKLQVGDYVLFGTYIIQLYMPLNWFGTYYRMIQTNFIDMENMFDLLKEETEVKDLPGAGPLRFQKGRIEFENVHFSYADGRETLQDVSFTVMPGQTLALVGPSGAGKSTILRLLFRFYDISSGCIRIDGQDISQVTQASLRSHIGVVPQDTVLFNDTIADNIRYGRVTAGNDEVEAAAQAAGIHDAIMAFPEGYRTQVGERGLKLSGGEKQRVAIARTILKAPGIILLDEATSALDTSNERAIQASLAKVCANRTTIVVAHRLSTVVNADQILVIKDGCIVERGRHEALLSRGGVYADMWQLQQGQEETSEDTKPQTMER

Turning to `COc1ccc(OC(C)C(=O)Nc2ccccc2F)cc1` (stereo not given), the percent of DMSO control GFP in test [1] was 102% (inactive). The values for the GFP response vs DMSO in test [2] and in test [4] were 99.7% (inactive) and 108% (inactive), respectively. In addition, the percent response of DMSO control in [3] was 102% (inactive). Further, the GFP response, % of DMSO in [5] was 99.3% (inactive). This molecule also displayed a double positive events in test [6] of 58.4%. In addition, the vesicle binding response in test [6] was 151% (inactive). Also, the values for the inhibition in test [7], in test [11] and in test [15] were 25.7% (inactive), -5.67% (inactive) and 8% (inactive), respectively. Also, the superoxide response (% of plate) in test [8] is 90.6% (inactive). Moreover, the aptamer binding inhibition in [9] was 0% (inactive). Further, the response in test [10] is 6.77% (inactive); in test [12], 0.03% (inactive). In addition, the binding (% of control) in test [13] was 104% (inactive). Besides, the efflux inhibition (fraction of control) in test [14] was -0.15 (inactive). The differentiation response in [16] was -6.03% (inactive).

With `CC(=O)NC1C(OCc2ccccc2)OC(COC(C)=O)C(OC(C)=O)C1OC(C)=O` (stereo not given), the percent of DMSO control GFP in test [1] was 104% (inactive). For the same molecule, the values for the GFP response vs DMSO in test [2] and in [4] were 104% (inactive) and 91.5% (inactive), respectively. Besides, the percent response of DMSO control in test [3] was 106% (inactive). In test [5], the GFP response, % of DMSO was 96% (inactive). The same molecule came in with a double positive events in [6] of 65.2%. Further, in [6], the vesicle binding response is 183% (inactive). Further, the inhibition is -44% (inactive) in test [7], -2% (inactive) in test [11] and 2% (inactive) in test [15]. The superoxide response (% of plate) in [8] was 105% (inactive). Also, the aptamer binding inhibition in test [9] is 2% (inactive). The figures for the response in [10] and in test [12] were 1.83% (inactive) and -3.81% (inactive), respectively. Further, the binding (% of control) in test [13] was 104% (inactive). Besides, the efflux inhibition (fraction of control) in [14] is 0.12 (inactive). Besides, the differentiation response in test [16] was -6.03% (inactive).

On to `COCCCNc1nc2c([nH]1)c(=O)[nH]c(=O)n2C`, for which the percent of DMSO control GFP in test [1] was 104% (inactive). Moreover, the GFP response vs DMSO in [2] was 99.6% (inactive); in [4] it was 112% (inactive). Further, the percent response of DMSO control in test [3] was 105% (inactive). The GFP response, % of DMSO in [5] was 114% (inactive). The same molecule came in with a double positive events in test [6] of 63.1%. For the same molecule, in [6], the vesicle binding response is 156% (inactive). In addition, the inhibition in test [7] was 9.95% (inactive); in test [11], 13.3% (inactive); in [15] it was 6% (inactive). Besides, in [8], the superoxide response (% of plate) was 94.3% (inactive). Besides, the aptamer binding inhibition in test [9] was 4% (inactive). Besides, the results for the response in test [10] and in [12] were -17.8% (inactive) and 6.45% (inactive), respectively. Also, the binding (% of control) in test [13] was 98.5% (inactive). In addition, the efflux inhibition (fraction of control) in test [14] was -0.17 (inactive). Also, the differentiation response in [16] is -5.97% (inactive).

For the molecule `CCN(CC)CCNC(=O)c1cc(Cl)c(N)cc1OC`, the percent of DMSO control GFP in test [1] is 105% (inactive). For the same molecule, the GFP response vs DMSO is 107% (inactive) in [2] and 92% (inactive) in test [4]. The percent response of DMSO control in [3] is 89.6% (inactive). Further, the GFP response, % of DMSO in test [5] was 99.7% (inactive). For the same molecule, in [6], the double positive events was 63.2%. The vesicle binding response in test [6] is 204% (inactive). Also, the inhibition was -28.5% (inactive) in test [7], 23.4% (inactive) in test [11] and -10% (inactive) in test [15]. In addition, the superoxide response (% of plate) in [8] was 104% (inactive). In test [9], the aptamer binding inhibition was 5% (inactive). In addition, the response in test [10] is 2.1% (inactive); in [12] it was -4.6% (inactive). Besides, the binding (% of control) in test [13] is 100% (inactive). Also, the efflux inhibition (fraction of control) in [14] was -0.1 (inactive). The differentiation response in [16] was 7.09% (inactive).

As to `O=C(O)CCCCCN1C(=O)C(=O)/C(=C(/O)c2ccccc2)C1c1ccccc1` (stereo not given), the percent of DMSO control GFP in test [1] is 99.5% (inactive). The figures for the GFP response vs DMSO in [2] and in test [4] were 97.4% (inactive) and 119% (inactive), respectively. The percent response of DMSO control in test [3] was 98.6% (inactive). The GFP response, % of DMSO in test [5] is 102% (inactive). Besides, the double positive events in test [6] was determined as 63.1%. In addition, the vesicle binding response in test [6] was 212% (inactive). The figures for the inhibition in [7], in test [11] and in [15] were -5.89% (inactive), -10.9% (inactive) and 7% (inactive), respectively. Moreover, the superoxide response (% of plate) in [8] was 103% (inactive). Also, the aptamer binding inhibition in [9] is 7% (inactive). Besides, the response in [10] is -2.6% (inactive); in test [12] it was -1.69% (inactive). In test [13], the binding (% of control) is 98% (inactive). Further, the efflux inhibition (fraction of control) in test [14] was -0.06 (inactive). The differentiation response in [16] was 7.2% (inactive).
